Laboratory results from PubChem BioAssay (NCATS).
Results filed as inconclusive are left out. The source made the active and inactive calls. Unless noted, calls follow the shape of the dose curve; as a rule, active = well fitted curve in either direction with a large enough effect (not every such curve was filed as active); inconclusive = small, poorly fitted or top-dose-only effect, or another doubt; inactive = flat fitted curve, though single readings scatter.

Experiments:
[1] = molecular target: Lysosomal acid glucosylceramidase (Homo sapiens) (UniProt P04062); assay: Glucocerebrosidase-p2 (AID 348; in the data active = potency below about 10 µM; also: potency is read from the fitted curve at half-maximal effect); conditions: purified GBA, blue fluorogenic substrate, 40 min
In short: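 Compounds titrated from 0.6 nM upwards against 0.2 nM enzyme in pH 5.9 citric acid/KH2PO4, taurocholate, tween-20; blue fluorogenic substrate 80 uM, 40 min room temperature, stopped and read Ex 365/Em 440 for AC50.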

[2] = AP1 Signaling Pathway (AID 357); conditions: ME-180 AP-1-bla reporter, EGF-induced, beta-lactamase ratio, 5 h; at 7.69 µM (top of the series) unless noted; also: % is scaled to controls: 0 for no effect and ±100 for the full control effect
In short: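 AP-1-bla ME-180 cells with beta-lactamase reporter under AP-1 response element, stimulated with EC50 EGF; compounds titrated, 5 hours at 37 degrees Celsius. CCF4 read at 460/530 nm ratio; positive and negative modulators judged by AC50.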

[3] = Stat Signaling Pathway (AID 446); conditions: ME-180 (cervical carcinoma) SIE beta-lactamase reporter, IL-6 stimulated, 5 h; at 7.69 µM (top of the series) unless noted;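 also: ME-180 cervical cancer cells given 40 pM IL-6 alongside compound; SIE-controlled beta-lactamase reporter measured as 460/530 nm FRET emission ratio; % is scaled to controls: 0 for no effect and ±100 for the full control effect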
In short: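 IL-6/STAT signaling read in ME-180 cells via an SIE beta-lactamase reporter. Stimulus was 40 pM IL-6 (its AC50) for 5 hrs, so both activation and inhibition register.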

[4] = molecular target: Glucocorticoid receptor (Homo sapiens) (UniProt P04150); assay: GR-GFP Redistribution (AID 450;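 active = compounds whose dose series gives a full or clear partial fitted curve of increased nuclear translocation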; also: potency is read from the fitted curve at half-maximal effect); conditions: U2OS GR-GFP nuclear translocation, laser cytometry, 2 h
[5] = molecular target: Glucocorticoid receptor (Homo sapiens) (UniProt P04150); assay: GR-EFC Redistribution (AID 451; calls by dose curve; also: potency is read from the fitted curve at half-maximal effect); conditions: CHO-K1 GR-EFC translocation, beta-gal luminescence, 2 h
In short: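 Translocation of GR-ED fusion to nuclear EA restores b-gal, read by luminescence after 1 h room-temperature detection. Engineered CHO-K1 biosensor cells, 1,000/well, exposed 2 h at 37 C to titrations up to 46 uM final.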

[6] = molecular target: Mitogen-activated protein kinase 10 (Mus musculus) (UniProt Q61831); assay: JNK3 AlphaScreen Assay (AID 530); conditions: JNK3 lysate, c-Jun phosphorylation; series mostly up to 57.1 µM;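 also: kinase came from lysate of stimulated human HepG2 cells; signal reports phosphorylation of biotinylated GST-cJun 1-79 at Ser73 with 10 µM ATP; % is scaled to controls: 0 for no effect and ±100 for the full control effect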
In short: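 Room-temperature AlphaScreen kinase assay; pre-activated HepG2 lysate as JNK3 source, biotin-GST-cJun(1-79) substrate, 10 uM ATP, compound 15 min preincubation.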

[7] = molecular target: 3',5'-cyclic-AMP phosphodiesterase 4B (Homo sapiens) (UniProt Q07343); assay: qHTS Assay for Inhibitors of PDE-IV (AID 607; active = well fitted activation curve with a large enough effect in the main read-out, with a control signal flat, not every such curve was filed as active; also: % of control where 0% means no effect); conditions: HEK293 ACTOne CNG channel cells, membrane potential fluorescence; series mostly up to 22.9 µM
In short: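 Live HEK293 cells with a modified cyclic nucleotide-gated (CNG) channel report intracellular cAMP via membrane-potential dye fluorescence (ex 535/em 590 nm). Endogenous PDE-IV was targeted. Compounds were tested at up to 22.9 uM final; RO 20-1724 100 uM served as control.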

[8] = molecular target: Cytochrome P450 2D6 (Homo sapiens) (UniProt P10635); assay: qHTS Assay for Inhibitors and Substrates of Cytochrome P450 2D6 (AID 891; active = well fitted curve in the direction sought with a large enough effect; an effect the other way counts as inactive or inconclusive; also: potency is read from the fitted curve at half-maximal effect; nearly all actives have a fitted effect of over 60% in size); conditions: recombinant CYP2D6, luciferin-ME EGE luminescence; series mostly up to 11.4 µM
In short: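 Human CYP2D6 (5 nM) with 30 uM Luciferin-ME EGE (at Km) in 100 mM KPO4, compound preincubated 10 min, then NADPH regeneration system for 60 min at room temperature. Luciferin read by luminescence; normalized to 1.43 uM quinidine.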

[9] = molecular target: Cytochrome P450 1A2 (Homo sapiens) (UniProt P05177); assay: p450-cyp1a2 (AID 410; calls by dose curve; also: potency is read from the fitted curve at half-maximal effect;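 as to activity change, negative = inhibition: -100% = full effect of reference inhibitor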); conditions: recombinant CYP1A2, luciferin-ME demethylation, luminescence; series mostly up to 11.4 µM
In short: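 Inhibition was calculated relative to 57 uM furafylline (full inhibition). The reaction used human CYP1A2 at 20nM with Luciferin-ME at its Km, 100uM, driven by an NADPH-regenerating system for 60 min at room temperature.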

[10] = NFAT Signaling Pathway (AID 444); conditions: Jurkat NFAT-bla M1, carbachol, beta-lactamase ratio, 5 h; at 7.69 µM (top of the series) unless noted;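 also: carbachol stimulus at about its EC50 of 1 µM final; % is scaled to controls: 0 for no effect and ±100 for the full control effect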
In short: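 Read-out: CCF4 FRET ratio (460 nm/530 nm) after 1 h RT dye loading, used for %activity and AC50 from titration series. Cells: Jurkat NFAT-β-lactamase/M1 line, treated with compound plus 1 uM carbachol for 5 h, 37 °C.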

[11] = molecular target: Guanine nucleotide-binding protein G(i) subunit alpha-1 (Homo sapiens) (UniProt P63096); assay: qHTS Assay for Inhibitors of RGS12 GoLoco Motif Activity (Green Fluorophore) (AID 879; active = well fitted curve in the direction sought with a large enough effect; an effect the other way counts as inactive or inconclusive;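 also: 0% = labeled peptide with Gαi1 and full inhibition = labeled peptide alone without protein; negative values mean loss of peptide binding seen as reduced polarization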); conditions: Galphai1/FITC-RGS12 GoLoco peptide, fluorescence polarization; series mostly up to 57.1 µM
In short: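 Fluorescence polarization assay: 50 nM Gαi1 with 10 nM FITC-labeled RGS12 GoLoco peptide in 10 mM Tris pH 7.5, 150 mM NaCl, 0.1 mM GDP, 0.05% NP40, 10 min at room temperature with compound.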

[12] = molecular target: Cytochrome P450 3A4 (Homo sapiens) (UniProt P08684); assay: qHTS Assay for Activators of Cytochrome P450 3A4 (AID 885; active = well fitted curve in the direction sought with a large enough effect; an effect the other way counts as inactive or inconclusive; also: nearly all actives have a fitted effect of over 65% in size); conditions: recombinant CYP3A4, Luciferin-PPXE luminescence, 60 min; series mostly up to 57.1 µM
In short: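 Quantitative HTS format: compounds preincubated with 20nM human CYP3A4 and Luciferin-PPXE substrate at KM, reaction started by NADPH regeneration, stopped after 60 min, luciferase luminescence read 20 min later.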

[13] = molecular target: Muscarinic acetylcholine receptor M1 (Rattus norvegicus) (UniProt P08482); assay: qHTS Assay for Antagonists of Acetylcholine Muscarinic M1 Receptor: Measurement of IP-One Response (AID 944; active = well fitted curve in the direction sought with a large enough effect; an effect the other way counts as inactive or inconclusive; also: nearly all actives have a fitted effect of over 75% in size); conditions: CHO-M1 cells, IP-One HTRF, antagonist mode; series mostly up to 46.1 µM
In short: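 Steps: plate transfected CHO-M1 cells overnight; add test compound, 10 min; add carbachol (200 nM, EC80) in stimulation buffer with LiCl; incubate 30 min; add labelled IP1 tracer and anti-IP1 antibody in lysis buffer; read HTRF after 10 min.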

[14] = molecular target: Pyruvate kinase (Leishmania mexicana) (UniProt Q27686); assay: qHTS Validation Assay for Inhibitors of Leishmania Mexicana Pyruvate Kinase (AID 945; active = well fitted curve in the direction sought with a large enough effect; an effect the other way counts as inactive or inconclusive;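 also: 0% = DMSO only neutral control wells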); conditions: purified L. mexicana pyruvate kinase, enzyme activity, E451W mutant enzyme; series mostly up to 57.5 µM
In short: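 The enzyme is a highly purified E451W mutant of LmPYK used at 0.2 nM. It converts 0.5 mM PEP and 0.1 mM ADP over 1 h at room temperature; product ATP is quantified by luciferase luminescence relative to DMSO controls.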

[15] = molecular target: Pyruvate kinase PKM (Homo sapiens) (UniProt P14618); assay: qHTS Assay for Activators of Human Muscle Pyruvate Kinase (AID 954; active = well fitted curve in the direction sought with a large enough effect, not every such curve was filed as active;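 also: 0% = uninhibited enzyme and -100% = no enzyme or full thiadiazolimine inhibition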); conditions: purified human muscle pyruvate kinase, luciferase-coupled luminescence, 1 h; series mostly up to 57.5 µM
In short: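 Enzyme was run at intermediate activity so both inhibitors and activators could be detected. ATP formed from ADP and PEP by 0.1 nM human PKM2 during a 1 h room-temperature incubation was quantified by coupled luciferase luminescence.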

[16] = molecular target: Alpha-galactosidase A (Homo sapiens) (UniProt P06280); assay: Counterscreen for Glucocerebrosidase Inhibitors: qHTS Assay for Human alpha-Galactosidase at pH 4.5 (AID 992; active = well fitted curve in the direction sought with a large enough effect; an effect the other way counts as inactive or inconclusive; also: 0% is about no effect); conditions: purified enzyme, fluorogenic substrate; series mostly up to 76.9 µM
In short: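 Read-out is 4-methylumbelliferone fluorescence (365 nm excitation, 440 nm emission) after a pH 10 NaOH/glycine stop. Reactions held 2 nM enzyme and 80 uM substrate at pH 4.5 for 20 min at room temperature.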

[17] = molecular target: alpha-glucosidase (Oryza sativa, rice) (UniProt Q653V4); assay: Counterscreen for Glucocerebrosidase Inhibitors: qHTS Assay for Rice alpha-Glucosidase at pH 5.0 (AID 997; active = well fitted curve in the direction sought with a large enough effect; an effect the other way counts as inactive or inconclusive;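 also: 0% = full activity with enzyme and -100% = basal without enzyme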); conditions: rice alpha-glucosidase enzyme activity; series mostly up to 76.9 µM
In short: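 Rice alpha-glucosidase (4 nM final) with 400 uM 4-methylumbelliferyl-alpha-D-glucopyranoside in citrate buffer pH 5.0, 20 min at room temperature, stopped at pH 10; fluorescence 365/440 nm, compounds 0.7 nM–77 uM, AC50 from Hill fits.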

Chain of Glucocorticoid receptor (Homo sapiens) (P04150 whole entry, looked up, the tested form may be a part): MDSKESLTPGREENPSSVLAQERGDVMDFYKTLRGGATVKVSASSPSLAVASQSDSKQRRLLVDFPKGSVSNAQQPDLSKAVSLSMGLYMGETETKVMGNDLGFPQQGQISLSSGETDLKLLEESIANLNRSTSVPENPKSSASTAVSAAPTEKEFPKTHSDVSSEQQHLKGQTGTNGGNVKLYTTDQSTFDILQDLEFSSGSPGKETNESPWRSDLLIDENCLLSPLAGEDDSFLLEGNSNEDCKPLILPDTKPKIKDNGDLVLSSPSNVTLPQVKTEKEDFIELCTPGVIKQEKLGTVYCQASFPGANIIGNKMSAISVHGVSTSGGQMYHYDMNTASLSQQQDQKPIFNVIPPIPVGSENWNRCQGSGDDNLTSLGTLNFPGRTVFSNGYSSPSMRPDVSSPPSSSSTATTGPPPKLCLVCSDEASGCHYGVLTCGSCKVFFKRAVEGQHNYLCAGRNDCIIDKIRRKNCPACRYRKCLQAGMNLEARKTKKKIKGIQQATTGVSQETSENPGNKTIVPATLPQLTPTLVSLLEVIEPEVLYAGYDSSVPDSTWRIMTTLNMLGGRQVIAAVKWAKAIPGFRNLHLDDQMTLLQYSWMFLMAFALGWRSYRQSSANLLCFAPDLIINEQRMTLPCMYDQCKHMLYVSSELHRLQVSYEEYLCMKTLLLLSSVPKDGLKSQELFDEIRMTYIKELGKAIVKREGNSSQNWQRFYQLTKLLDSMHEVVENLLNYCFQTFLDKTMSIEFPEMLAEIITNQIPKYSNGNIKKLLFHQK
Chain of Cytochrome P450 1A2 (Homo sapiens) (P05177 whole entry, looked up): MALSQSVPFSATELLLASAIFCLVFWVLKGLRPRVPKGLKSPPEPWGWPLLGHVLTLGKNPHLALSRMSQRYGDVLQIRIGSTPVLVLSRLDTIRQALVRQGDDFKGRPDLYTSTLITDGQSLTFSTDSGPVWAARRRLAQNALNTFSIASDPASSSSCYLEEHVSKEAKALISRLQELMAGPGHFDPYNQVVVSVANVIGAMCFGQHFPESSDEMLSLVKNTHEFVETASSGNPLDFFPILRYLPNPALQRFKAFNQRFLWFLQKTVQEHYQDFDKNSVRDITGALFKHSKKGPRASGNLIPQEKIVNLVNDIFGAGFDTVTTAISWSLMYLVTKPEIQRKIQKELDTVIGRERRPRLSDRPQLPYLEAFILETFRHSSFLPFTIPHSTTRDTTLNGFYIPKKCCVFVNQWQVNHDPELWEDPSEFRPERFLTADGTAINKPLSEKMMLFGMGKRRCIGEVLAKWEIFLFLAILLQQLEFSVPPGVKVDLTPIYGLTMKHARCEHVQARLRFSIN
Chain of 3',5'-cyclic-AMP phosphodiesterase 4B (Homo sapiens) (Q07343 whole entry, looked up): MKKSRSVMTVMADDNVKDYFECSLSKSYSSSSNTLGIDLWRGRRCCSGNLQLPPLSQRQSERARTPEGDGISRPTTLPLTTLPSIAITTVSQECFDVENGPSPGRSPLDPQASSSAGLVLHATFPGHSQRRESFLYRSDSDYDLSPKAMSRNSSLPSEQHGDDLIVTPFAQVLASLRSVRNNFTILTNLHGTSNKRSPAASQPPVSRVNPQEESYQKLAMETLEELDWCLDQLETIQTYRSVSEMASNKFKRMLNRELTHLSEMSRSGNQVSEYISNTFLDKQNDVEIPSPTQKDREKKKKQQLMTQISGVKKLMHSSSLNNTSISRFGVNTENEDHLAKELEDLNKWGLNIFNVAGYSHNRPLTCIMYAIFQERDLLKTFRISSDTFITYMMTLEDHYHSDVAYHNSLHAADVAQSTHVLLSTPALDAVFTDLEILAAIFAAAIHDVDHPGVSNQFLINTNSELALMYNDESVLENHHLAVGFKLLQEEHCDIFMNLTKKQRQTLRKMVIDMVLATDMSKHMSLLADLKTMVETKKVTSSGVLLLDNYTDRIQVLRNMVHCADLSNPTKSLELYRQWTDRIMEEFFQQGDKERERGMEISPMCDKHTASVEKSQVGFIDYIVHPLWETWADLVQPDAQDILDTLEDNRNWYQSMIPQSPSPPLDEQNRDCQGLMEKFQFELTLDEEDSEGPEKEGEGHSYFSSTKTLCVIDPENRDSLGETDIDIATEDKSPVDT
Chain of Lysosomal acid glucosylceramidase (Homo sapiens) (P04062 whole entry, looked up): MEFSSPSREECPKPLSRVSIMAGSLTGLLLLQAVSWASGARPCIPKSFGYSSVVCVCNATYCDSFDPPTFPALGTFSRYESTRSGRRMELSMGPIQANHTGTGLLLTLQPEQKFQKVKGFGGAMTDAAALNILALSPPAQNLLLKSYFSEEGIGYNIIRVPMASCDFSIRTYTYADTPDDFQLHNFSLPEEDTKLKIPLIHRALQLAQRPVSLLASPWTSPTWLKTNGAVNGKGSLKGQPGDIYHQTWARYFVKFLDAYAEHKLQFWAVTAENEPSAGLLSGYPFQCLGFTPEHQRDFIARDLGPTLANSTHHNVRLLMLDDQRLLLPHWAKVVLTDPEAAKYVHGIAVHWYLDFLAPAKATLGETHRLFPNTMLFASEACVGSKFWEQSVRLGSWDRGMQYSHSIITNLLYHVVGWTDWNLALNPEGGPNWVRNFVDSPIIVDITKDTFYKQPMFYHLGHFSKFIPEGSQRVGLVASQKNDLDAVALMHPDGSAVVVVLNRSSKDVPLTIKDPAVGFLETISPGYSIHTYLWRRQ
Chain of Cytochrome P450 2D6 (Homo sapiens) (P10635 whole entry, looked up): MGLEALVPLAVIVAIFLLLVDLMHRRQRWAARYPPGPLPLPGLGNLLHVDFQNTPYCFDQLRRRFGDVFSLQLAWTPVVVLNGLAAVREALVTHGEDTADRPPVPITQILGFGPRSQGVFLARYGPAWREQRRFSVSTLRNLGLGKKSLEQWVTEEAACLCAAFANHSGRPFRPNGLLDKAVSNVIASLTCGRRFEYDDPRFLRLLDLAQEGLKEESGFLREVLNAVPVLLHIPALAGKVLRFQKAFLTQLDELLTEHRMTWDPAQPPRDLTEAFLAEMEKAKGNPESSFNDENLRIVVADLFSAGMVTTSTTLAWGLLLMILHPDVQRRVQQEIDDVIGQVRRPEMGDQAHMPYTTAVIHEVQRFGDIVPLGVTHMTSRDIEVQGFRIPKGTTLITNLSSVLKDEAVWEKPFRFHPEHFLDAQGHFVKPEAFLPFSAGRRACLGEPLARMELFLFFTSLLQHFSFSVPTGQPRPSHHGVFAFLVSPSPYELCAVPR
Chain of Muscarinic acetylcholine receptor M1 (Rattus norvegicus) (P08482 whole entry, looked up): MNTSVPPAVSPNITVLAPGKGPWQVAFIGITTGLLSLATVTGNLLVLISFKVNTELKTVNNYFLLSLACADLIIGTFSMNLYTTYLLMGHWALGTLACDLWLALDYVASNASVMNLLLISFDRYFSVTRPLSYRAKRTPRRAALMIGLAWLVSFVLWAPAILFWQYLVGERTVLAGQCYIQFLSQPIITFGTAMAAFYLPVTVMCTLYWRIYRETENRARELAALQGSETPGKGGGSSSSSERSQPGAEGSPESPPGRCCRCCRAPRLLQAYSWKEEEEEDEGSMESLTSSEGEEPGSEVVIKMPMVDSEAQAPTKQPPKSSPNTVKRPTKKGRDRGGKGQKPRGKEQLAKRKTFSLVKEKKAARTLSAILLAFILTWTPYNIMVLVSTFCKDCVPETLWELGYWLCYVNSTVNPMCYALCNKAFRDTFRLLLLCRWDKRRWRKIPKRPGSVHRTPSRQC
Chain of Pyruvate kinase PKM (Homo sapiens) (P14618 whole entry, looked up): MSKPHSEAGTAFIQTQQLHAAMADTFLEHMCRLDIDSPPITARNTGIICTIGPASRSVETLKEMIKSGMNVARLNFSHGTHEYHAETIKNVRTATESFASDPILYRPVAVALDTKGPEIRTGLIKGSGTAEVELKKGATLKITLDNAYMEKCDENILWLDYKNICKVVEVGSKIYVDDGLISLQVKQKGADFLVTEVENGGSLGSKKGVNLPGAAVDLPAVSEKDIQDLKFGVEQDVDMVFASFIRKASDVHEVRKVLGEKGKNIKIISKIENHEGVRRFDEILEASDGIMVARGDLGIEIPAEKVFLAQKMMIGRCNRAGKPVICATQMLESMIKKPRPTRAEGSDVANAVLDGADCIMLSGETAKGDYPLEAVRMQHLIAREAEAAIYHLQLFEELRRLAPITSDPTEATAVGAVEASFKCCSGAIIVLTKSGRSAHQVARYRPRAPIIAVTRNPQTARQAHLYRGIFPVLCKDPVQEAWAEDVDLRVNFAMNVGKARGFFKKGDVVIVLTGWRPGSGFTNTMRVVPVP
Chain of Cytochrome P450 3A4 (Homo sapiens) (P08684 whole entry, looked up): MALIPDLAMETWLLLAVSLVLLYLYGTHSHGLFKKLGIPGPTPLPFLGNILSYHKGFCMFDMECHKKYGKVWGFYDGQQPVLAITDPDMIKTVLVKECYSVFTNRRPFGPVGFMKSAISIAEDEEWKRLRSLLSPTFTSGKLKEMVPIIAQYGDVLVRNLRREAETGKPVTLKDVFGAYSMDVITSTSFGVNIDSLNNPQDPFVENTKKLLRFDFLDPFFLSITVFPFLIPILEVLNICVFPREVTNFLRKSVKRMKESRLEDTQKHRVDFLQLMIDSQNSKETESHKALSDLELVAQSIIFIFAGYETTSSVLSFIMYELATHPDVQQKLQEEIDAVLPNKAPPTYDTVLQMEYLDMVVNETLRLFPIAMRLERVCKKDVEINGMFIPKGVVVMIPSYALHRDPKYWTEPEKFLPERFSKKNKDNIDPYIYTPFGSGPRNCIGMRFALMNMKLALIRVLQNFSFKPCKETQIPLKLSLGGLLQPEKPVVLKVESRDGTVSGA
Chain of Alpha-galactosidase A (Homo sapiens) (P06280 whole entry, looked up): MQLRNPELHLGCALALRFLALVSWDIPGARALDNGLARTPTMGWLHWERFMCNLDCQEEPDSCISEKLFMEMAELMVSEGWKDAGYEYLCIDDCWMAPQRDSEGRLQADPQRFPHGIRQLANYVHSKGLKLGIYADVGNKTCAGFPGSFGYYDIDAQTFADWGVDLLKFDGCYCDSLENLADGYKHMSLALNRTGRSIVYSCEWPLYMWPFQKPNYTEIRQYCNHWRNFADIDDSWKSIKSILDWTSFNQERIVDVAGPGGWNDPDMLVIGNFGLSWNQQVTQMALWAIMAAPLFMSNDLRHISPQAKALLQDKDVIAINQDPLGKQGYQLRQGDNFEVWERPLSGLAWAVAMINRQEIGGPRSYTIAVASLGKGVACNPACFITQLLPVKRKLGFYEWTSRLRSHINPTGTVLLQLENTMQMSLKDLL

O=C(N1CCOCC1)C1(c2ccccc2)CCNCC1
inactive: Potency [1] > 11.4 µM | activity change, negative = inhibition [2] -2.66% | activity, negative = inhibition [3] 8.97% | Potency [4] > 46 µM | Potency [5] > 9.22 µM | activity change, negative = inhibition [6] 3.92% [at 11.4 µM] | outcome [7]

COC1=C(C)C(=O)c2c(c(COC(N)=O)c3n2C[C@@H]2[C@@H]3N2C)C1=O (stereo partly specified)
active: Potency [8] 1.58 µM
inactive: Potency [1] > 11.4 µM | Potency [4] > 46 µM | Potency [5] > 9.22 µM | activity change, negative = inhibition [6] -0.1% [at 11.4 µM] | outcome [7]

CC(=O)[C@@H]1CC[C@H]2[C@H]3CC[C@H]4C[C@@H](O)CC[C@]4(C)[C@@H]3CC[C@]12C
inactive: activity change, negative = inhibition [2] 11.2% [at 38 µM] | activity change, negative = inhibition [10] -10.3% [at 38 µM] | activity, negative = inhibition [3] -25.9% [at 38 µM] | Potency [4] > 46 µM | Potency [5] > 46 µM | Potency [6] | outcome [7] | outcome [11] | Potency [12] | Potency [13] | outcome [14] | outcome [15] | outcome [16] | outcome [17]
active: Potency [9] 10 µM

Oc1c(Cl)c(Cl)c(Cl)c(Cl)c1Cl (tested in a mixture with another compound)
inactive: Potency [1] > 11.4 µM | activity change, negative = inhibition [2] -9.55% [middle of 4 runs] | activity, negative = inhibition [3] -12.9% [middle of 4 runs] | Potency [4] > 46 µM | Potency [5] > 9.22 µM | activity change, negative = inhibition [6] 0.344% [at 11.4 µM] [middle of 4 runs] | outcome [7]

C=C[C@@H]1CN2CC[C@H]1C[C@H]2[C@H](O)c1ccnc2ccccc12
active: Potency [8] 3.98 µM
inactive: Potency [1] > 11.4 µM | Potency [9] | activity change, negative = inhibition [10] 0.393% | activity, negative = inhibition [3] 3.16% | Potency [4] > 46 µM | Potency [5] > 9.22 µM | activity change, negative = inhibition [6] 5.22% [at 11.4 µM]

COc1cc2c(cc1O)C[C@@H]1c3c(cc(O)c(OC)c3-2)CCN1C
active: Potency [9] 3.98 µM
inactive: Potency [1] > 11.4 µM | activity change, negative = inhibition [10] -0.493% | activity, negative = inhibition [3] 0.101% | Potency [4] > 46 µM | Potency [5] > 9.22 µM | activity change, negative = inhibition [6] 4.75% [at 11.4 µM] | outcome [7]

ClCC[N+]12CC[N+](CCCl)(CC1)C2 (tested in a mixture with another compound)
inactive: Potency [1] > 11.4 µM | activity change, negative = inhibition [2] 1.69% | activity change, negative = inhibition [10] -23.8% | activity, negative = inhibition [3] 3.41% | activity change, negative = inhibition [6] 2.18% [at 11.4 µM]
